# Records with an inconclusive call do not appear. Calls of active or inactive are those of the source. Rule for the calls: active = hit-call score of the fitted dose curve at least 0.9, where 1 is the maximum; inconclusive = response in the unintended direction; inactive = score below 0.9.
# Biological target: PGR (gene 5241) (UniProt P06401)
# Assay: TOX21_PR_LUC_Followup_Antagonist: Tox21 HEK293 Progesterone Receptor (PR) Antagonism Luciferase Follow-Up Assay (AID 2283938);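 note: curve fitted upward as signal gain over DMSO baseline despite antagonist label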
# From the text: TOX21_PR_LUC_Followup is a secondary assay for specificity for the TOX21_PR_BLA_Agonist assay. To differentiate true PR agonists from cytotoxic substances, this follow up assay is multiplexed with a cell viability assay.TOX21_PR_LUC_Followup_Antagonist is one of one assay component(s) measured or calculated from the TOX21_PR_LUC_Followup assay. It is designed to make measurements of luciferase induction, a form of inducible reporter, as detected with bioluminescence signals by CellTiter-Glo Luciferase-coupled ATP quantitation technologyData from the assay component TOX21_PR_LUC_Followup_Antagonist was analyzed into 1 assay endpoint. This assay endpoint, TOX21_PR_LUC_Followup_Antagonist, was analyzed in the positive analysis fitting direction relative to DMSO as the negative control and baseline of activity. Using a type of inducible reporter, gain-of-signal activity can be used to understand changes in the reporter gene as they relate to the gene NR3C3. Furthermore, this assay endpoint can be referred to as a primary readout, because the performed assay has only produced 1 assay endpoint. To generalize the intended target to other relatable targets, this assay endpoint is annotated to the nuclear receptor target family, where the subfamily is steroidal.
# (§1) Quality Control Precautions: Maintain cells below 85-90% confluence in culture medium. For assay purpose, the cells should be cultured in assay medium with 10% charcoal stripped FBS for 5 days with alternate day medium changed to fresh medium. Especially while in assay culture, the cells should not reach more than 85% confluence as they would become harder to detach if they reach over confluence.Assay Protocol: HEK293-PR-A-luc cells were dispensed at 3,000 cells/5 uL/well of culture medium into white wall/solid-bottom 1536-well plates using a Multidrop Combi (ThermoFisher Scientific, Waltham, MA) dispenser. After the assay plates were incubated at 37C and […] for 5 h, 23 nL of compounds dissolved in DMSO, positive controls or DMSO only was transferred to the assay plate by a Pintool station (Kalypsys, San Diego, CA). The plates were incubated at 37C and […] for 16 h. Then 4 uL of ONE-Glo reagent (Promega, Madison, WI) was added to each plate using a BioRAPTR Flying Reagent Dispenser (FRD) workstation (Beckman Coulter, Indianapolis, IN, USA) and luminescence was quantified on a ViewLux (PerkinElmer, Shelton, CT) plate reader after 30 min incubation at room temperature.
# Sequence of PGR (gene 5241) (P06401 whole entry, looked up): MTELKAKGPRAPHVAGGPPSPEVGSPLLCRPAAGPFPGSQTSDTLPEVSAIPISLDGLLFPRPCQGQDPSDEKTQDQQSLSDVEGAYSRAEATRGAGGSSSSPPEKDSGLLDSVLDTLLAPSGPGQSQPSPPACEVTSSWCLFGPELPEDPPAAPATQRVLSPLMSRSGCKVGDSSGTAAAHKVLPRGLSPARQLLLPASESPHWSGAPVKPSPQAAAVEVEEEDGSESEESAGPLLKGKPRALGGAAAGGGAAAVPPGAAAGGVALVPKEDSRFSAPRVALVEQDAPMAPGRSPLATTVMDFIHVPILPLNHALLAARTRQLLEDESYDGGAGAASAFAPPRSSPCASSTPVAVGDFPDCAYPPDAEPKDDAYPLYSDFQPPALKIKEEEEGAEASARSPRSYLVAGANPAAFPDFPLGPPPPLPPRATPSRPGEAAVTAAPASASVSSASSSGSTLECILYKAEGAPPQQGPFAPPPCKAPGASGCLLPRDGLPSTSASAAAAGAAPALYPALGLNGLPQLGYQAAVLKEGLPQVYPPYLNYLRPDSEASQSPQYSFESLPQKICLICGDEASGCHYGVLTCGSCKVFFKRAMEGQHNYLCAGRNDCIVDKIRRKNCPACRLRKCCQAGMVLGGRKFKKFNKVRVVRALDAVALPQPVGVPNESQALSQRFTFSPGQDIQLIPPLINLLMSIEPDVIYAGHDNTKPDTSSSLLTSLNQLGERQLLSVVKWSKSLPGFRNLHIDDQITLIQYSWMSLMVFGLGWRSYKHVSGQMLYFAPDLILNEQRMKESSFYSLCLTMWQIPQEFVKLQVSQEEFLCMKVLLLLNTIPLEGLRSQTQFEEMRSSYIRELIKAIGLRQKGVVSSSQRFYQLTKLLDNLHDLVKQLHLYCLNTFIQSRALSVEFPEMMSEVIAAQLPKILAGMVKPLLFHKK
Structure (SMILES),AC50,outcome
CCOC(=O)c1ccccc1C(=C1C=C(Br)C(=O)C(Br)=C1)c1cc(Br)c(O)c(Br)c1,28.9 µM (active),
CC(C)(c1cc(Br)c(OCCO)c(Br)c1)c1cc(Br)c(OCCO)c(Br)c1,12.8 µM (active),
COc1ccc(C(Cl)=C(c2ccc(OC)cc2)c2ccc(OC)cc2)cc1,8.88 µM (active),
Cc1ccc(C(C)c2ccc(C)c(C)c2)cc1C,,inactive
Nc1ccc(-c2ccc(F)cc2)cc1,,inactive
CCC(=O)Oc1ccc(/C(CC)=C(\CC)c2ccc(OC(=O)CC)cc2)cc1,16.5 µM (active),
CC(=O)[C@H]1[C@H](C#N)C[C@H]2[C@@H]3CC=C4C[C@@H](O)CC[C@]4(C)[C@H]3CC[C@@]21C,,inactive
C[C@]12CCC(=O)C=C1CC[C@@H]1[C@@H]2C(=O)C[C@@]2(C)[C@H]1CC[C@]2(O)C(=O)CO,,inactive
C#CC1(O)CC[C@H]2[C@@H]3CCC4=CCCC[C@@H]4[C@H]3CC[C@@]21C (stereo partly specified),23.9 µM (active),

# Tested on: not listed separately
# Assay: TOX21_PR_LUC_Followup_Antagonist_viability: Viability Assessment in the Tox21 HEK293 Progesterone Receptor (PR) Antagonism Luciferase Follow-Up Assay (AID 2283940)
# Outline: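 HEK293-PR-A-luc, 3,000 cells/well; 5 h at 37C/0% CO2; compound pin transfer; 16 h incubation; CellTiter-Glo ATP luminescence, signal loss = cytotoxicity.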
row,Structure (SMILES),outcome
1,CCOC(=O)c1ccccc1C(=C1C=C(Br)C(=O)C(Br)=C1)c1cc(Br)c(O)c(Br)c1,inactive
2,CC(C)(c1cc(Br)c(OCCO)c(Br)c1)c1cc(Br)c(OCCO)c(Br)c1,inactive
3,COc1ccc(C(Cl)=C(c2ccc(OC)cc2)c2ccc(OC)cc2)cc1,inactive
4,Cc1ccc(C(C)c2ccc(C)c(C)c2)cc1C,inactive
5,Nc1ccc(-c2ccc(F)cc2)cc1,inactive
6,C[C@]12C=CC(=O)C=C1CC[C@@H]1[C@@H]2[C@@H](O)C[C@@]2(C)[C@H]1CC[C@]2(O)C(=O)CO,inactive
7,CCC(=O)Oc1ccc(/C(CC)=C(\CC)c2ccc(OC(=O)CC)cc2)cc1,inactive
8,C#CC1(O)CC[C@H]2[C@@H]3CCC4=CCCC[C@@H]4[C@H]3CC[C@@]21C (stereo partly specified),inactive

# Tested on: not listed separately
# Assay: TOX21_PR_LUC_Followup_Agonist_viability: Viability Assessment in the Tox21 HEK293 Progesterone Receptor (PR) Agonism Luciferase Follow-Up Assay (AID 2283941);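 note: loss of signal means cytotoxicity so actives lower viability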
# From the text: TOX21_PR_LUC_Followup is a secondary assay for specificity for the TOX21_PR_BLA_Agonist assay. To differentiate true PR agonists from cytotoxic substances, this follow up assay is multiplexed with a cell viability assay.TOX21_PR_LUC_Followup_Agonist_viability is an assay readout measuring cellular ATP content and detected with CellTiter-Glo Luciferase-coupled ATP quantitation.TOX21_PR_LUC_Followup_Agonist_viability used a type of viability reporter where loss-of-signal activity can be used to understand changes in the cell viability. Furthermore, this assay endpoint can be referred to as a secondary readout, because this assay has produced multiple assay endpoints where this one serves a viability function. To generalize the intended target to other relatable targets, this assay endpoint is annotated to the cell cycle intended target family, where the subfamily is cytotoxicity.
# as §1
Structure (SMILES),outcome,AC50
CCOC(=O)c1ccccc1C(=C1C=C(Br)C(=O)C(Br)=C1)c1cc(Br)c(O)c(Br)c1,inactive,
CC(C)(c1cc(Br)c(OCCO)c(Br)c1)c1cc(Br)c(OCCO)c(Br)c1,inactive,
COc1ccc(C(Cl)=C(c2ccc(OC)cc2)c2ccc(OC)cc2)cc1,inactive,
Cc1ccc(C(C)c2ccc(C)c(C)c2)cc1C,inactive,
Nc1ccc(-c2ccc(F)cc2)cc1,inactive,
C[C@]12C=CC(=O)C=C1CC[C@@H]1[C@@H]2[C@@H](O)C[C@@]2(C)[C@H]1CC[C@]2(O)C(=O)CO,inactive,
CCC(=O)Oc1ccc(/C(CC)=C(\CC)c2ccc(OC(=O)CC)cc2)cc1,inactive,
CC(=O)[C@H]1[C@H](C#N)C[C@H]2[C@@H]3CC=C4C[C@@H](O)CC[C@]4(C)[C@H]3CC[C@@]21C,inactive,
C#CC1(O)CC[C@H]2[C@@H]3CCC4=CCCC[C@@H]4[C@H]3CC[C@@]21C (stereo partly specified),,72.7 µM (active)

# Source: PubChem BioAssay (EPA / NIEHS)
